# Data from PubChem BioAssay (NCATS).
# Where “and” joins values, the source holds several entries; their conditions need not be identical. Identical values can stand only once. A number with no mark means an inactive call. Records with an inconclusive call do not appear. Entries that show only a call come without a potency. The source holds several records for some structures; these can differ, active in one and inactive in another. Calls of active or inactive are those of the source. Unless noted, the call rests on the fitted dose curve; in most records, active means well fitted curve in the direction sought with a large enough effect; inconclusive means small, poorly fitted or top-dose-only effect, or another doubt; inactive means no such curve, though single readings can be large; an effect the other way counts as inactive or inconclusive.
# Assays:
# [1] = Cell Viability - BJ (AID 421; calls by dose curve;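 further: potency means the concentration at half of the fitted maximal effect; cells exposed to compound for 40 hours at 37 °C before readout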); conditions: BJ fibroblast viability, qHTS
# In short: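 Quantitative HTS: ATP depletion in BJ cells after 40 hr compound exposure in complete culture medium, detected with CellTiter-Glo; AC50 from standard Hill fits.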
# [2] = Cell Viability - MRC5 (AID 434; calls by dose curve;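 further: potency means the concentration at half of the fitted maximal effect; potency reflects cytotoxicity seen as loss of intracellular ATP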); conditions: MRC5 lung fibroblast viability, qHTS
# In short: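 ATP luminescence read-out (CellTiter-Glo, 20 min RT) after 40 hr, 37 °C compound exposure of 1500 MRC5 cells/well. Data normalized to DMSO (basal) and 100 uM tamoxifen (100% inhibition); AC50 from standard Hill equation.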
# [3] = Cell Viability - SK-N-SH (AID 435; calls by dose curve;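 further: potency means the concentration at half of the fitted maximal effect; compound exposure lasted 40 h at 37 °C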); conditions: SK-N-SH neuroblastoma cell viability qHTS
# In short: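 SK-N-SH human neuroblastoma cells (1500/well) were exposed to compounds in complete medium for 40 h at 37 °C, and intracellular ATP was then measured by CellTiter-Glo luminescence. AC50 was taken from Hill fits, normalized to DMSO and 100 uM tamoxifen.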
# [4] = target: Mitogen-activated protein kinase 10 (Mus musculus) (UniProt Q61831); assay: JNK3 AlphaScreen Assay (AID 530; active means well fitted curve in either direction with a large enough effect, not every such curve was filed as active;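 further: kinase came from lysate of stimulated human HepG2 cells; signal reports phosphorylation of biotinylated GST-cJun 1-79 at Ser73 with 10 µM ATP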)
# In short: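 HepG2 lysate (IL-1b/TNFa pre-activated) + biotin-GST-cJun 1-79 + anti-pSer73 cJun; cpd titration, 15 min RT; ATP 10 uM start; Tris pH 7.6, MgCl2, DTT, vanadate; beads in EDTA buffer; AlphaScreen.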
# [5] = Cell Viability - SH-SY5Y (AID 544); conditions: SH-SY5Y neuroblastoma cell viability; viability change, negative = cytotoxic: at 92.2 µM (top of the series); further: nearly all actives have a fitted effect of over 55% in size
# In short: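 Quantitative HTS in SH-SY5Y neuroblastoma cells, 40 hr treatment at 37 °C, ATP content by luciferase luminescence; AC50 from Hill fits.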
# [6] = Cell Viability - Renal Proximal Tubule (AID 545); conditions: renal proximal tubule cells viability, primary cells of rat origin; activity change, negative = cytotoxicity: at 91.7 µM (top of the series); further: nearly all actives have a fitted effect of over 40% in size
# In short: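 Primary rat renal proximal tubule cells (1000/well) were treated with compounds for 40 hr at 37 °C in complete medium. Intracellular ATP was measured by CellTiter-Glo luminescence, and AC50 values came from Hill-equation fits of concentration-response data.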
# [7] = Cellular Toxicity (caspase-3) HepG2 (AID 654); further: potency means the concentration at half of the fitted maximal effect;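 on caspase-3 activation: cells exposed to compound for 16 hours before reading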
# In short: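 Concentration-response AC50 values reflect caspase-3/7 induction in HepG2 cells after 16 hours of compound exposure, quantified by luminescence from liberated aminoluciferin and referenced to 100 uM tamoxifen as full stimulation.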
# [8] = Cellular Toxicity (caspase-3) HUV-EC-C (AID 656)
# In short: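 HUV-EC-C endothelial cells, 1000/well, were pre-incubated 5 hr at 37°C, then exposed to compounds for 16 hr at 37°C. Caspase-Glo 3/7 luminescence was read after 20 min at room temperature. AC50 came from Hill fits, normalized to DMSO and 100 uM tamoxifen.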
# [9] = Cellular Toxicity (caspase-3) Mesangial (AID 660); conditions: mesangial cells, normalized: DMSO 0%, 100 µM tamoxifen 100%; at 91.7 µM (top of the series);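 further: combined caspase 3 and 7 activity read by Caspase-Glo luminescence; cells exposed to compound for 16 h before the caspase read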
# In short: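 AC50 values come from Hill-equation fits of caspase 3/7 activation, measured as Caspase-Glo luminescence in human glomerular mesangial cells exposed to compound for 16 h at 37 °C; 100% set by 100 uM tamoxifen.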
# [10] = Cellular Toxicity (caspase-3) N2a (AID 665); conditions: Potency: caspase-3 activation;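 further: compound exposure lasted 16 h at 37 °C before readout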
# In short: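 Concentration-response qHTS: compound-induced caspase-3/7 luminescence in N2a cells (16 h, 37 °C), relative to DMSO and 10 uM staurosporine controls; AC50 obtained using the standard Hill equation.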
# [11] = Cellular Toxicity (caspase-3) Renal Proximal Tubule (AID 667);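 further: cells exposed to compound for 16 hours at 37 °C before detection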
# In short: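 Primary rat proximal tubule cells, 1000/well, 5 h plating at 37 °C, then compound 16 h at 37 °C. Caspase-Glo 3/7 reagent, 1 h RT, luminescence. Normalized to DMSO (basal) and 10 uM staurosporine (100%); Hill-fit AC50.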
# [12] = target: Cytochrome P450 3A4 (Homo sapiens) (UniProt P08684); assay: qHTS Assay for Inhibitors and Substrates of Cytochrome P450 3A4 (AID 884); further: nearly all actives have a fitted effect of over 50% in size; further: potency means the concentration at half of the fitted maximal effect
# Sequence of Cytochrome P450 3A4 (Homo sapiens) (P08684 whole entry, looked up): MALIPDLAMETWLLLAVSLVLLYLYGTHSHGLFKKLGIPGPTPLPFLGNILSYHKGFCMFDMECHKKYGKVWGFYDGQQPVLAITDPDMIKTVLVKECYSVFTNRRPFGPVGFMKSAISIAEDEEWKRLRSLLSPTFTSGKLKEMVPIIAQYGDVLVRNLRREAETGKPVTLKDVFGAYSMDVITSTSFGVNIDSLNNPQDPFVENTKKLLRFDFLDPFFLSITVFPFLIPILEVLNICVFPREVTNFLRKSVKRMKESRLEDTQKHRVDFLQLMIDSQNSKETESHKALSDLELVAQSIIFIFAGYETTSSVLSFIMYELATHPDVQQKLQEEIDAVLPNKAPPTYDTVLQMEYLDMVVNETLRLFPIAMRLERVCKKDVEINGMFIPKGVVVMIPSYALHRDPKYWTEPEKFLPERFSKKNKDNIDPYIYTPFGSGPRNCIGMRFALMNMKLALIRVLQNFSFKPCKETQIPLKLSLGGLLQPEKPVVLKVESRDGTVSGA
# In short: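 Luminescent readout of luciferin produced by CYP3A4 (20 nM) dealkylation of Luciferin-PPXE, 25 uM (its KM). NADPH-driven reaction ran 60 min at RT after 10 min compound preincubation; data scaled to 57 uM ketoconazole as 100% inhibition.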
# [13] = target: Peroxisome proliferator-activated receptor alpha (Homo sapiens) (UniProt Q07869); assay: qHTS assay for small molecule agonists of the peroxisome proliferator-activated receptor alpha (PPARalpha) signaling pathway (AID 651778); conditions: PathHunter PPARalpha complementation, chemiluminescence, 6 h; max response: stronger effect = higher value
# Sequence of Peroxisome proliferator-activated receptor alpha (Homo sapiens) (Q07869 whole entry, looked up, the tested form may be a part): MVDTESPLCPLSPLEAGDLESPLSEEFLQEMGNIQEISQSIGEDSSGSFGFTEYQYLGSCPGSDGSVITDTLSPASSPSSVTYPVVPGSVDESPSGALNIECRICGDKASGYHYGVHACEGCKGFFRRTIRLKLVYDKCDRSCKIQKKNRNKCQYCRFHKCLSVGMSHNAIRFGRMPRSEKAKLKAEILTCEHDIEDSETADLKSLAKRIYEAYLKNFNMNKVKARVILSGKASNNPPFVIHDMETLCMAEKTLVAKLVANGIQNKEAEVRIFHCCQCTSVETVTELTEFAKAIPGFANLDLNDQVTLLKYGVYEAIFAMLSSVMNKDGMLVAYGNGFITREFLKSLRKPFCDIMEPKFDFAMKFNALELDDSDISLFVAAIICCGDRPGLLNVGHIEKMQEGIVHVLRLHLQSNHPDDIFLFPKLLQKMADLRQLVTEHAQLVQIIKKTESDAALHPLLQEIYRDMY
# In short: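 Enzyme-fragment complementation assay in which ligand-bound PPARalpha translocates and forms an active enzyme that generates chemiluminescence. Cells were plated overnight, exposed to compound for 6 hr at 37 C, and then given detection reagent for 60 min at room temperature.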
# [14] = qHTS assay for cell viability of HEK293 cells (AID 743288); conditions: ATP luminescence (CellTiter-Glo), 18 h; max response: stronger effect = lower value; further: nearly all actives have a fitted effect of over 50% in size; further: potency means the concentration at half of the fitted maximal effect
# In short: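 After 18 h compound exposure at 37 C, parental HEK293 cells (2,000/well) are lysed with CellTiter-Glo and luminescence is read following 30 min at room temperature.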
# [15] = target: Cytochrome P450 1A2 (Homo sapiens) (UniProt P05177); assay: p450-cyp1a2 (AID 410; calls by dose curve; further: potency means the concentration at half of the fitted maximal effect)
# Sequence of Cytochrome P450 1A2 (Homo sapiens) (P05177 whole entry, looked up): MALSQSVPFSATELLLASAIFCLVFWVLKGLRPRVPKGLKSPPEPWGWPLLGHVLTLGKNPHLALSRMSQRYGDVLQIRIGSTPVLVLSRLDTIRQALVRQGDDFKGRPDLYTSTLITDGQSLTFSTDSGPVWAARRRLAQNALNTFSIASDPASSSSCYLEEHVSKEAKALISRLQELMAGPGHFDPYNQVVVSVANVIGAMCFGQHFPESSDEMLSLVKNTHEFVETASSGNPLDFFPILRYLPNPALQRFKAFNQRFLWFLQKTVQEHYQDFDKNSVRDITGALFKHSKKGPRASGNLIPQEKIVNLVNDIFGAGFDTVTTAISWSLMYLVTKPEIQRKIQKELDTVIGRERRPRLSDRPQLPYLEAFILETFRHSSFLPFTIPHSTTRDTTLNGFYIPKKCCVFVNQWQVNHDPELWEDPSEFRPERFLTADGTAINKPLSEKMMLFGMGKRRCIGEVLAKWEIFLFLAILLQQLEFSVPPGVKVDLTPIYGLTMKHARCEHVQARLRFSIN
# In short: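 Read-out is luminescence from luciferin produced by CYP1A2 demethylation of Luciferin-ME (100uM, at Km). Detection reagent stopped the 60 min NADPH-dependent reaction; signals were normalized to 57 uM furafylline.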
# [16] = target: Cytochrome P450 3A4 (Homo sapiens) (UniProt P08684); assay: qHTS Assay for Activators of Cytochrome P450 3A4 (AID 885); further: nearly all actives have a fitted effect of over 65% in size
# In short: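 Using 20nM recombinant human CYP3A4 in potassium phosphate (200mM), substrate Luciferin-PPXE at 25uM, luminescent luciferin detection followed a 60-min RT NADPH reaction; data scaled to 57 uM ketoconazole.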
# [17] = target: 3',5'-cyclic-AMP phosphodiesterase 4B (Homo sapiens) (UniProt Q07343); assay: qHTS Assay for Inhibitors of PDE-IV (AID 607; active means well fitted activation curve with a large enough effect in the main read-out, with a control signal flat, not every such curve was filed as active)
# Sequence of 3',5'-cyclic-AMP phosphodiesterase 4B (Homo sapiens) (Q07343 whole entry, looked up): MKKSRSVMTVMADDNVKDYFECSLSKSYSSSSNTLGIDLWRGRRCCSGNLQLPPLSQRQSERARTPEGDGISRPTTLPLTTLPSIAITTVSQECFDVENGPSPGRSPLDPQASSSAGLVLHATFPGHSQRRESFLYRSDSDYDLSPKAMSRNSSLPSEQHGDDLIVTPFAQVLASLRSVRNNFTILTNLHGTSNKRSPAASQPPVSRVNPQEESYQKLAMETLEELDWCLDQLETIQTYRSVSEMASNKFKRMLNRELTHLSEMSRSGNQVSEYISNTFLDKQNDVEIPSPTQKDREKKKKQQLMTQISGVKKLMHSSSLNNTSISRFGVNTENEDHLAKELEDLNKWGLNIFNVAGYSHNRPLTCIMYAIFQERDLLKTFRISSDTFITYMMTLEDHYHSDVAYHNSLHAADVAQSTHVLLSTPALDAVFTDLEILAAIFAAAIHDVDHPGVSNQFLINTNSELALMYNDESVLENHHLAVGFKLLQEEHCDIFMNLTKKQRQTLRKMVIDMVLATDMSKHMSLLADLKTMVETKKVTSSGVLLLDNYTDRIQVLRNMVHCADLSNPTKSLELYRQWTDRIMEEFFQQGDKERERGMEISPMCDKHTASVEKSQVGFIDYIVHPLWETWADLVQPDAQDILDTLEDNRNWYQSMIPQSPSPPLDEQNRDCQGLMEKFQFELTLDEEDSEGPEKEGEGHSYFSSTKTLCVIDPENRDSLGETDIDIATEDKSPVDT
# In short: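 Live HEK293 cells with a modified cyclic nucleotide-gated (CNG) channel report intracellular cAMP via membrane-potential dye fluorescence (ex 535/em 590 nm). Endogenous PDE-IV was targeted. Compounds were tested at up to 22.9 uM final; RO 20-1724 100 uM served as control.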
structure (smiles),measurement,setting,value
ClC1=C(Cl)C(Cl)(Cl)C(Cl)=C1Cl,Potency,[1],> 92 µM
same,Potency,[2],> 92 µM
same,Potency,[3],> 92 µM
same,Potency,[4],inactive
same,Potency,[5],inactive
same,Potency,[6],inactive
same,Potency,[7],10 µM (active)
same,Potency,[8],inactive
same,caspase-3 activation,[9],0.653%
same,Potency,[10],inactive
same,outcome,[11],inactive
same,Potency,[12],inactive
same,max response,[13],-0.568% and 0.283%
same,Potency,[14],11.2 µM (active)
same,max response,[14],-13.8%
CCC/C=C(\CCC)C(NS(=O)(=O)c1ccccc1)c1ccc(C(F)(F)F)cc1 (stereo not drawn),Potency,[15],12.6 µM (active)
same,Potency,[12],6.31 µM (active)
same,Potency,[16],inactive
CCCC/C=C/C(NC(=O)c1ccccc1)c1ccccc1 (stereo not drawn),Potency,[15],3.98 µM (active)
same,Potency,[16],inactive
CCC/C=C(\CCC)C(NC(=O)c1ccc(C(F)(F)F)cc1)c1ccccc1 (stereo not drawn),Potency,[15],25.1 µM (active)
same,Potency,[17],inactive
same,Potency,[16],inactive
CC(C)c1cccc2c([Si](C)(C)C)c3c(nc12)-c1cccc(=O)n1C3,Potency,[15],15.8 µM (active)
same,Potency,[16],inactive
CCCCc1c2ccccc2nc2[nH]c3ccccc3c12,Potency,[15],0.2 µM (active)
same,Potency,[4],inactive
same,Potency,[16],inactive
CCC/C=C(\CCC)C(NS(=O)(=O)c1ccc(Cl)cc1)c1ccccc1 (stereo not drawn),Potency,[15],12.6 µM (active)
same,Potency,[12],7.94 µM (active)
same,Potency,[16],inactive
CC(C)(C)[Si](C)(C)c1c2c(nc3ccc(OCc4ccccc4)cc13)-c1cccc(=O)n1C2,Potency,[15],5.01 µM (active)
same,Potency,[4],inactive
same,Potency,[16],inactive
CCC/C=C(\CCC)C(NC(=O)Cc1ccccc1)c1ccc(C(=O)OC)cc1 (stereo not drawn),Potency,[15],15.8 µM (active)
same,Potency,[12],3.98 µM (active)
CCCC[C@@H]1C[C@H]1C(NC(=O)c1cccs1)c1ccc(Cl)cc1 (stereo partly drawn),Potency,[15],1 µM (active)
same,Potency,[17],inactive
same,Potency,[12],5.01 µM (active)
same,Potency,[16],inactive
COC(=O)[C@@]1(Cc2ccccc2)[C@@H]2C(=CC(=O)[C@H]2CC(=O)C(=O)N(C)C)CN1C(=O)c1ccccc1,Potency,[15],inactive
same,Potency,[12],7.94 µM (active)
same,Potency,[16],inactive
CCCC[C@@H]1C[C@H]1C(NC(=O)Cc1ccccc1)c1ccc(-c2ccccc2)cc1 (stereo partly drawn),Potency,[15],inactive
same,Potency,[4],inactive
same,Potency,[16],inactive
CC(C)c1cccc2cc3c(nc12)-c1cccc(=O)n1C3,Potency,[15],0.501 µM (active)
same,Potency,[4],inactive
same,Potency,[16],inactive
CC[C@@]1(O)C(=O)COc2c1cc1n(c2=O)Cc2c-1nc1cccc(C(C)C)c1c2[Si](C)(C)C,Potency,[15],7.94 µM (active)
same,Potency,[4],inactive
same,Potency,[16],inactive
C#CCOC(=O)NC(/C=C/CCCC)c1ccccc1 (stereo not drawn),Potency,[15],15.8 µM (active)
same,Potency,[4],inactive
same,Potency,[16],inactive
CCC/C=C(\CCC)C(NS(=O)(=O)c1ccc(C(F)(F)F)cc1)c1ccccc1 (stereo not drawn),Potency,[15],7.94 µM (active)
same,Potency,[17],inactive
same,Potency,[16],inactive
CC(C)c1cccc2nc3c(c([Si](C)(C)C(C)(C)C)c12)Cn1c-3cccc1=O,Potency,[15],25.1 µM (active)
same,Potency,[4],inactive
same,Potency,[16],inactive
CCC/C=C(\CCC)C(NS(=O)(=O)c1cccs1)c1ccc(C(=O)OC)cc1 (stereo not drawn),Potency,[15],12.6 µM (active)
same,Potency,[17],inactive
same,Potency,[12],3.16 µM (active)
same,Potency,[16],inactive
COC(=O)[C@H](C)[C@H]1C[C@]1(C)[C@H](NC(=O)OCc1ccccc1)c1ccccc1,Potency,[15],15.8 µM (active)
same,Potency,[17],inactive
same,Potency,[12],7.94 µM (active)
same,Potency,[16],inactive
CCC/C=C(\CCC)C(NC(=O)OCC(C)C)c1ccc(C(=O)OC)cc1 (stereo not drawn),Potency,[15],15.8 µM (active)
same,Potency,[17],inactive
same,Potency,[16],inactive
CCCCCC/C(C=O)=C\c1ccccc1,Potency,[1],> 92 µM
same,Potency,[2],> 92 µM
same,Potency,[3],> 92 µM
same,Potency,[4],inactive
same,Potency,[5],inactive
same,Potency,[6],inactive
same,Potency,[7],inactive
same,Potency,[8],inactive
same,caspase-3 activation,[9],1.26%
same,Potency,[10],inactive
same,outcome,[11],inactive
same,Potency,[12],inactive
same,max response,[13],-1.11%
same,max response,[14],-1.93%
CCC/C=C(\CCC)C(NC(=O)C(C)(C)C)c1ccc(C(=O)OC)cc1 (stereo not drawn),Potency,[15],inactive
same,Potency,[16],inactive
CCC/C=C(\CCC)C(NS(=O)(=O)c1ccc(C(F)(F)F)cc1)c1ccc(C(=O)OC)cc1 (stereo not drawn),Potency,[15],inactive
same,Potency,[16],inactive
CCCC[C@@H]1C[C@H]1C(NC(=O)c1ccco1)c1ccccc1 (stereo partly drawn),Potency,[15],2 µM (active)
same,Potency,[4],inactive
same,Potency,[16],inactive
CCc1c2c(nc3c(C(C)C)cccc13)-c1cccc(=O)n1C2,Potency,[15],0.398 µM (active)
same,Potency,[16],inactive
CCCC/C=C/C(NC(=O)Oc1cccc(C(F)(F)F)c1)c1ccccc1 (stereo not drawn),Potency,[15],2.51 µM (active)
same,Potency,[17],inactive
same,Potency,[16],inactive
